From PubChem BioAssay (NCI)
This is part of a sample that, as a whole, favours compounds with a hit. Of some 79,000 tested, about 15% had one in any assay. Activity calls are given as the source filed them. Rule as the data show it: active = growth inhibition above about 70%; inactive = the rest.

Tests used:
[1] = NCI Yeast Anticancer Drug Screen. Data for the rad52 strain (AID 147);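 also: 0% = growth of vehicle-treated control cultures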; settings: S. cerevisiae rad52 mutant growth inhibition, stronger effect = higher value
Method in brief: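 Screen used a yeast mutant impaired in DNA repair. After compound exposure, growth was measured. Values reflect inhibition compared with vehicle-treated cells.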

[2] = NCI Yeast Anticancer Drug Screen. Data for the wt1 strain (AID 149);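 also: 0% = growth of vehicle-treated wt1 cultures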; settings: S. cerevisiae wt1 strain (SPY 50644) growth inhibition, stronger effect = higher value
Method in brief: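 Measured: growth of wt1 yeast under compound versus vehicle treatment, reported as inhibition.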

[3] = NCI Yeast Anticancer Drug Screen. Data for the rad50EPP+ strain (AID 151);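 also: 0% = growth of vehicle-treated control cultures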; settings: S. cerevisiae rad50 mutant strain, stronger effect = higher value
Method in brief: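 Exposing the rad50EPP+ strain to each compound, growth was compared with vehicle-only cultures to give inhibition.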

[4] = NCI Yeast Anticancer Drug Screen. Data for the rad50 strain (AID 155);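 also: 0% = growth of vehicle-only cultures of the same strain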; settings: S. cerevisiae rad50 strain growth inhibition, stronger effect = higher value
Method in brief: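 Growth of the mutant yeast was measured after compound exposure and referenced to vehicle-treated cultures.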

[5] = NCI Yeast Anticancer Drug Screen. Data for the mec2-1 strain (AID 157); settings: S. cerevisiae mec2-1 strain, stronger effect = higher value
Method in brief: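 Readout is yeast growth inhibition, normalised to vehicle-treated controls, in the mec2-1 strain exposed to compound.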

[6] = NCI Yeast Anticancer Drug Screen. Data for the rad14 strain (AID 159);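 also: 0% = growth of vehicle-treated control cultures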; settings: S. cerevisiae rad14 strain growth inhibition, stronger effect = higher value
Method in brief: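 Here, inhibition of yeast growth was measured after compound exposure, using a strain with a genetic defect in DNA damage repair and vehicle-treated cultures as the reference.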

[7] = NCI Yeast Anticancer Drug Screen. Data for the sgs1 mgt1 strain (AID 161);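 also: 0% = growth of cultures given vehicle only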; settings: S. cerevisiae sgs1 mgt1 strain, stronger effect = higher value
Method in brief: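 This yeast growth screen uses a strain with defined DNA-repair lesions; compound-treated growth is compared with vehicle-treated growth.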

[8] = NCI Yeast Anticancer Drug Screen. Data for the CLN2oe strain (AID 163);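 also: 0% = growth of vehicle-only control cultures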; settings: S. cerevisiae CLN2oe strain, stronger effect = higher value
Method in brief: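 Values reflect how much compound exposure reduced yeast growth, referenced to vehicle-exposed cells. Assay organism is a strain with a defined genetic change affecting cell-cycle control.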

[9] = NCI Yeast Anticancer Drug Screen. Data for the cln2 rad14 strain (AID 165);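 also: 0% = growth equal to vehicle treated cultures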; settings: S. cerevisiae cln2 rad14 strain, stronger effect = higher value
Method in brief: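 Relative to vehicle controls, growth inhibition of compound-treated cln2 rad14 yeast was recorded.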

[10] = NCI Yeast Anticancer Drug Screen. Data for the bub3 strain (AID 167); settings: S. cerevisiae bub3 mutant strain, stronger effect = higher value
Method in brief: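 Whole-cell yeast assay. The mutant strain was incubated with compounds, and growth inhibition was determined by comparison with vehicle-treated cells.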

[11] = NCI Yeast Anticancer Drug Screen. Data for the wt2 strain (AID 169);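 also: 0% = growth of vehicle-treated yeast cultures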; settings: S. cerevisiae wt2 strain growth inhibition, stronger effect = higher value
Method in brief: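 Values express reduction in yeast growth under compound treatment, referenced to vehicle-treated cells.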

[12] = NCI Yeast Anticancer Drug Screen. Data for the mlh1 strain (AID 171);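 also: 0% = growth of vehicle-treated control cultures of the same strain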; settings: S. cerevisiae mlh1 strain growth inhibition, stronger effect = higher value
Method in brief: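 Steps: expose the defined-mutant yeast strain to compound; expose a parallel culture to vehicle; measure growth; express compound effect as inhibition relative to the vehicle culture.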

[13] = NCI Yeast Anticancer Drug Screen. Data for the sgs1 strain (AID 173);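 also: 0% = growth of vehicle-only control cultures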; settings: S. cerevisiae sgs1 mutant, stronger effect = higher value
Method in brief: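 Treat defined-mutant yeast with compound; measure growth; calculate inhibition relative to vehicle-treated cells.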

[14] = NCI Yeast Anticancer Drug Screen. Data for the mlh1 rad18 strain (AID 175); settings: S. cerevisiae mlh1 rad18 strain growth inhibition, stronger effect = higher value
Method in brief: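 Test agents were incubated with a yeast strain of defined genotype (DNA damage repair defect). Inhibition of growth was derived by comparison with vehicle-exposed cultures.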

[15] = NCI Yeast Anticancer Drug Screen. Data for the rad18 strain (AID 177); settings: S. cerevisiae rad18 mutant growth inhibition, stronger effect = higher value
Method in brief: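 A genetically defined yeast mutant impaired in DNA damage repair was treated with test compounds, then its growth was measured against cultures receiving vehicle alone.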

[16] = at 5.0 µM (retest, dose inferred, filed as 0.5)
[17] = at 50.0 µM (retest, dose inferred, filed as 5.0)

Measured: growth inhibition

Clc1ccc(C(c2ccc(Cl)cc2)N2CCNCC2)cc1
active: [1]; at 100.0 µM 98% | [2]; at 100.0 µM 98% | [4]; [17] 95% | [4]; at 50.0 µM 92% | [4]; at 100.0 µM 97% | [5]; [16] 70% | [5]; [17] 96% | [5]; at 50.0 µM 93% | [5]; at 100.0 µM 98% | [6]; at 33.0 µM 71% | [6]; at 100.0 µM 98% | [7]; [17] 98% | [8]; at 100.0 µM 92% | [9]; [17] 88% | [10]; at 33.0 µM 71% | [10]; [17] 96% | [10]; at 100.0 µM 94% | [11]; at 100.0 µM 99% | [12]; at 100.0 µM 98% | [13]; at 100.0 µM 98% | [14]; [17] 96% | [14]; at 50.0 µM 92.3% | [15]; at 100.0 µM 98%
inactive: [1]; at 1.2 µM 2% | [1]; at 3.7 µM -3% | [1]; at 11.0 µM -1% | [1]; at 33.0 µM 46% | [2]; at 1.2 µM 5% | [2]; at 3.7 µM 6% | [2]; at 11.0 µM 3% | [2]; at 33.0 µM 29% | [3]; at 1.2 µM 1% | [3]; at 3.7 µM 5% | [3]; at 11.0 µM 5% | [3]; at 33.0 µM 3% | [3]; at 100.0 µM -1% | [4]; at 1.2 µM -3% | [4]; at 3.7 µM -1% | [4]; [16] 38% | [4]; at 11.0 µM 6% | [4]; at 33.0 µM 67% | [5]; at 1.2 µM -19% | [5]; at 3.7 µM -19% | [5]; at 11.0 µM -10% | [5]; at 33.0 µM 49% | [6]; at 1.2 µM -36% | [6]; at 3.7 µM -30% | [6]; at 11.0 µM -41% | [7]; [16] -35% | [8]; at 1.2 µM -1% | [8]; at 3.7 µM -2% | [8]; at 11.0 µM 1% | [8]; at 33.0 µM 18% | [9]; [16] 61% | [10]; at 1.2 µM 1% | [10]; at 3.7 µM 3% | [10]; [16] 12% | [10]; at 11.0 µM 12% | [11]; at 1.2 µM -3% | [11]; at 3.7 µM -2% | [11]; at 11.0 µM -81% | [11]; at 33.0 µM 46% | [12]; at 1.2 µM -35% | [12]; at 3.7 µM -34% | [12]; at 11.0 µM -34% | [12]; at 33.0 µM 49% | [13]; at 1.2 µM -26% | [13]; at 3.7 µM -33% | [13]; at 11.0 µM -34% | [13]; at 33.0 µM 41% | [14]; [16] 45% | [15]; at 1.2 µM 3% | [15]; at 3.7 µM -7% | [15]; at 11.0 µM 4% | [15]; at 33.0 µM 65%

CCOC(=O)C1=C(C)NC(C)=C(C(=O)OCC)C1c1ccc(Cl)cc1
inactive: [1]; at 1.2 µM -13% | [1]; at 3.7 µM 6% | [3]; at 1.2 µM 6% | [3]; at 3.7 µM 4% | [3]; at 11.0 µM 16% | [3]; at 33.0 µM 0% | [3]; at 100.0 µM -8% | [4]; at 1.2 µM 14% | [4]; at 3.7 µM 35% | [5]; at 1.2 µM -9% | [5]; at 3.7 µM -5% | [6]; at 1.2 µM -14% | [6]; at 3.7 µM -6% | [7]; [16] -1% | [8]; at 1.2 µM -4% | [8]; at 3.7 µM -10% | [8]; at 11.0 µM 49% | [9]; [16] 27% | [10]; at 1.2 µM 20% | [10]; at 3.7 µM 44% | [10]; [16] 47% | [11]; at 1.2 µM -3% | [11]; at 3.7 µM -10% | [12]; at 1.2 µM -27% | [12]; at 3.7 µM -9% | [12]; at 11.0 µM 44% | [13]; at 1.2 µM 13% | [13]; at 3.7 µM 19% | [15]; at 1.2 µM 4% | [15]; at 3.7 µM 14%
active: [1]; at 11.0 µM 92% | [1]; at 33.0 µM 78% | [1]; at 100.0 µM 92% | [4]; [16] 98% | [4]; at 11.0 µM 93% | [4]; at 33.0 µM 88% | [4]; [17] 100% | [4]; at 50.0 µM 90.2% | [4]; at 100.0 µM 89% | [5]; [16] 99% | [5]; at 11.0 µM 70% | [5]; at 33.0 µM 70% | [5]; [17] 99% | [5]; at 50.0 µM 91.5% | [5]; at 100.0 µM 92% | [6]; at 11.0 µM 85% | [6]; at 33.0 µM 82% | [6]; at 100.0 µM 93% | [7]; [17] 98% | [8]; at 33.0 µM 83% | [8]; at 100.0 µM 88% | [9]; [17] 98% | [10]; at 11.0 µM 85% | [10]; at 33.0 µM 81% | [10]; [17] 98% | [10]; at 100.0 µM 93% | [11]; at 11.0 µM 74% | [11]; at 33.0 µM 85% | [11]; at 100.0 µM 96% | [12]; at 33.0 µM 84% | [12]; at 100.0 µM 92% | [13]; at 11.0 µM 73% | [13]; at 33.0 µM 89% | [13]; at 100.0 µM 95% | [14]; [16] 100% | [14]; [17] 100% | [14]; at 50.0 µM 90.2% | [15]; at 11.0 µM 93% | [15]; at 33.0 µM 89% | [15]; at 100.0 µM 92%
